Dicer inh: inhibitors of Dicer pre-microRNA processing, primary screen, biochemical, cat-ELCCA, chemiluminescence; Endoribonuclease Dicer (Homo sapiens), Q9UPY3; cat-ELCCA pre-miR-21 Dicer processing; hits give high values; 6% of 47,000 active; z-score at 25 µM; in the data active = z-score above about 3, passing the limit was not always enough;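 note: higher signal means more uncleaved substrate so more Dicer inhibition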
A number is an active result; – = inactive. The full list was thinned out, with hits kept by preference.

SMILES | Dicer inh
CCOC(=O)c1sc2ncn(CC(=O)OCC(C)C)c(=O)c2c1C | –
O=C(C1CC1)N1c2ccccc2Sc2ccccc21 | –
Cc1ccc(Cl)c2c1NC(=O)C2(O)c1c[nH]c2ccccc12 (stereo unspecified) | –
COc1ccc(/C(O)=C2/C(=O)C(=O)N(CC3CCCO3)C23C(=O)N(C)c2ccccc23)cc1C (stereo unspecified) | –
Cc1nnc2n1NC(c1ccc(Cl)cc1)C(C(=O)NCC(C)C)S2 (stereo unspecified) | –
CCOC(=O)C1=C(C)NC2=C(C(=O)CC(C)(C)C2)C1c1ccccc1F (stereo unspecified) | –
CC(N)=O | 4.1
COc1cc(C(=O)c2cc(Cl)ccc2N)ccc1O | 3.8
CCCCCOc1ccc(C2C(C(=O)OCC)=C(C)N=C3SCCC(=O)N32)cc1OC (stereo unspecified) | –
Fc1ccc(NCc2ccncc2)cc1 | 3.5
Cc1nc2cc(Cl)ccc2c(=O)n1CC1CCCO1 (stereo unspecified) | –
O=S1(=O)N=C(Nc2cccc(F)c2)c2ccccc21 | –
NS(=O)(=O)c1cccc(C(F)(F)F)c1 | –
Nc1nc(SCC(=O)NCCN2CCOCC2)nc2sc3c(c12)CCCC3 | –
Cc1cc(-c2ccccc2)cc(-c2ccccc2)[o+]1 | –
O=C(N/N=C/c1ccc(Cl)c(Cl)c1)N/N=C/c1ccc(Cl)c(Cl)c1 | –
O=C(C1CC(c2ccc(Cl)cc2)=NO1)N1CCOCC1 (stereo unspecified) | –
NC(=S)NNc1ccc(Cl)c(Cl)c1 | –
CC1(C)CC2CC(C)(CN2c2ccc(C(F)(F)F)cc2[N+](=O)[O-])C1 (stereo unspecified) | –
CSc1ccc(-c2ncnn2-c2cccc(Cl)c2)cc1 | –
CS/C(=N\S(=O)(=O)/C=C/c1ccccc1)NN | –
Cc1nn(C)c2ncc3c(=O)n(Cc4ccccc4Cl)n(C)c3c12 | –
CCN(CC)c1ccc(Nc2nc(-c3ccc(O)cc3O)cs2)cc1 | –
CCOC(=O)c1c(C)n(-c2ccc(N(C)C)cc2)c2ccc(O)cc12 | 6.6
OCCCc1nc2ccccc2n1CCCOc1ccc(Cl)cc1 | –
SMILES | Dicer inh
CC1(C23CC4CC(CC(C4)C2)C3)CC(=O)O1 (stereo unspecified) | –
Nc1nonc1C(=O)NCCNCc1cccs1 | –
Cc1nn(-c2ccccc2)c2[nH]c3ccccc3c(=O)c12 | –
C=CCOc1cccc(C(Nc2cc(C)ccn2)c2ccc3cccnc3c2O)c1 (stereo unspecified) | 8.3
COCCCN1CN=C(NS(=O)(=O)c2ccc(C)cc2)NC1 | –
N#Cc1c(-c2ccccc2)nc(N/N=C/c2cccs2)[nH]c1=O | 3.8
COc1cc2c(cc1OC)CN(S(=O)(=O)c1ccc3c(c1)CCC(C)(C)O3)CC2 | –
CCc1ccc(-c2csc(NC3OC(=O)c4ccccc43)n2)cc1 (stereo unspecified) | –
O=C(Nc1cc(C(F)(F)F)cc(C(F)(F)F)c1)C(=S)NCc1ccccc1 | –
CCOc1nc(-c2ccc(OC)cc2)ccc1-c1noc(CC)n1 | –
CCCSc1nnc2c3ccccc3n(CC)c2n1 | –
Cc1nc2c(cnn2-c2ccccc2)c(=O)n1/N=C/c1ccc(Cl)cc1 | 3.2
Cn1nc(-c2ccc(Cl)cc2)cc1NS(=O)(=O)c1ccc(F)cc1 | –
CCCc1[nH]nc2c1C(c1ccc(O)cc1)C(C#N)=C(N)O2 (stereo unspecified) | –
O=c1c2ccccc2c(-c2ccccc2)nn1CCc1ccccc1 | –
CC(=O)C1C(=O)c2c(Cl)c(Cl)c(Cl)c(Cl)c2C1=O | 5.1
CSc1ssc(=Nc2ccc(Cl)cc2)c1-c1ccccc1 | –
CC(C)(C)OC(=O)NCCNC(=O)C1CCN(c2nccc(C(F)(F)F)n2)CC1 | –
CCOc1ccc(C2C(C(=O)OCc3ccccc3)=C(C)NC3=C2C(=O)CC(C)(C)C3)cc1 (stereo unspecified) | –
CN(C)CCCNc1sc(-c2ccccn2)c([N+](=O)[O-])c1[N+](=O)[O-] | –
Cc1cc(C)nc(N2CCC(NC3CC(=O)N(c4ccc(F)cc4)C3=O)CC2)n1 (stereo unspecified) | –
CC1=C(C(=O)Nc2cccc(C)n2)C(c2ccc(Br)cc2)C2=C(CC(C)(C)CC2=O)N1 (stereo unspecified) | –
CC1CC(N2CNC(=S)NC2)CC(C)(C)C1 (stereo unspecified) | –
CC1CN(c2ncccc2[N+](=O)[O-])CC(C)O1 (stereo unspecified) | –
COc1cc(-n2c(SCC(=O)c3ccc(Cl)cc3)nc3ccccc3c2=O)c(OC)cc1Cl | 3.8
SMILES | Dicer inh
COc1ccc(N=Nc2c(O)ccc3ccccc23)cc1 | 3.43
Cc1cc(Cl)cc2c1C(=O)/C(=C\c1ccccc1O)S2 | 5
CSC1=NC=C(C#N)C2=NC(c3c(F)cccc3Cl)NN12 (stereo unspecified) | –
COc1ccc(C2NC(c3ccc(OC)cc3)C(C)C(=O)C2C)cc1 (stereo unspecified) | –
COc1ccc(CN2CCN(Cc3cc(Br)ccc3OC)CC2)cc1 | –
c1ccc2c(c1)NC(c1ccc3nsnc3c1)c1cccn1-2 (stereo unspecified) | –
Cc1ccc(OCCSc2nc3ccccc3o2)cc1 | –
Cc1cccc2c1N[C@H](c1ccc(C(=O)O)cc1)C1CC=CC21 (stereo partly specified) | –
O=[N+]([O-])c1cc(C(F)(F)F)ccc1Sc1ccc(C(F)(F)F)cn1 | –
CCCCOC(=O)C1=C(C)NC2=C(C(=O)CCC2)C1c1ccc(OC)c(OC)c1 (stereo unspecified) | –
CC(C)(C)NC(=O)c1cc2ccccc2o1 | 4.2
Clc1c(Cl)c(Cl)c(-n2cccc2)c(Cl)c1Cl | –
CCOC(=O)C1=C(C)NC(=O)NC1c1ccc(C#Cc2ccccc2)s1 (stereo unspecified) | –
COC(=O)c1[nH]c2ccc([N+](=O)[O-])cc2c1-c1ccccc1 | –
CCCc1nnc2c3c4c(sc3ncn12)CC(C)CC4 (stereo unspecified) | 4.8
CCCOCCOC(=O)C1=C(C)NC2=C(C(=O)CC(C)(C)C2)C1c1ccsc1 (stereo unspecified) | 5.08
CCC(C)[C@H](NC(=O)OC(C)(C)c1cc(OC)cc(OC)c1)C(=O)O (stereo partly specified) | –
CC(C)(C)NC(=O)c1cc2c(n(-c3ccc(Cl)cc3)c1=O)CCCC2=O | –
CC1(C)CC(=O)C2=C(C1)Nc1cc3c(cc1C2c1ccc(F)cc1)OCO3 (stereo unspecified) | –
COC(=O)c1cc(OC)c(OC)cc1NC(=O)C(C)(C)C | –
CCCC(=O)c1cc2cc(Br)ccc2oc1=O | –
Brc1ccc(-c2csc(Nc3ccncc3)n2)cc1 | –
CSc1nnc(-c2ccco2)n1-c1ccc(OCc2ccccc2)cc1 | –
O=C(Nc1cc(Cl)cc(Cl)c1)N1CCCc2ccccc21 | –
O=S(=O)(NNC(=S)Nc1ccccc1F)c1ccc(Cl)cc1 | –
CCCOC(=O)C1=C(C)NC2=C(C(=O)CC(C)(C)C2)C1c1ccc(SC)cc1 (stereo unspecified) | –
